The text below walks through data of PubChem BioAssay (Tox21).

Each structure is given as a SMILES string. Records with an inconclusive call do not appear. A call without a number means that no potency is given here. A number with no mark means an inactive call. Activity calls are given as the source filed them. Unless noted, calls follow the shape of the dose curve; as a rule, active = well fitted cell-killing curve with a large enough effect in the repeat runs; inconclusive = weak or mixed curves, or effect the other way; inactive = no such curve, though single readings can be large or run the other way.

The target of one assay is Progesterone receptor (Homo sapiens) (UniProt P06401). Nature of the assay: qHTS assay to identify small molecule antagonists of the progesterone receptor (PR) signaling pathway (AID 1346795; active = well fitted inhibition curve with a large enough effect in the signal ratio in the repeat runs, not every such curve was filed as active; the % refers to the signal ratio; also: potency is read from the fitted curve at half-maximal effect). Conditions: PR-UAS-bla HEK293T, beta-lactamase FRET ratio, 16 h; series mostly up to 92.4 µM. In short, it runs like this: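 PR-UAS-bla HEK293T cells carrying a UAS-driven beta-lactamase reporter were plated in medium with 2% charcoal-stripped FBS and rested 6 hr at 37C. Compounds were added with 1 nM R5020 (final) for 16 hr, then FRET substrate loaded 2 hr at room temperature.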
Sequence of Progesterone receptor (Homo sapiens) (P06401 whole entry, looked up): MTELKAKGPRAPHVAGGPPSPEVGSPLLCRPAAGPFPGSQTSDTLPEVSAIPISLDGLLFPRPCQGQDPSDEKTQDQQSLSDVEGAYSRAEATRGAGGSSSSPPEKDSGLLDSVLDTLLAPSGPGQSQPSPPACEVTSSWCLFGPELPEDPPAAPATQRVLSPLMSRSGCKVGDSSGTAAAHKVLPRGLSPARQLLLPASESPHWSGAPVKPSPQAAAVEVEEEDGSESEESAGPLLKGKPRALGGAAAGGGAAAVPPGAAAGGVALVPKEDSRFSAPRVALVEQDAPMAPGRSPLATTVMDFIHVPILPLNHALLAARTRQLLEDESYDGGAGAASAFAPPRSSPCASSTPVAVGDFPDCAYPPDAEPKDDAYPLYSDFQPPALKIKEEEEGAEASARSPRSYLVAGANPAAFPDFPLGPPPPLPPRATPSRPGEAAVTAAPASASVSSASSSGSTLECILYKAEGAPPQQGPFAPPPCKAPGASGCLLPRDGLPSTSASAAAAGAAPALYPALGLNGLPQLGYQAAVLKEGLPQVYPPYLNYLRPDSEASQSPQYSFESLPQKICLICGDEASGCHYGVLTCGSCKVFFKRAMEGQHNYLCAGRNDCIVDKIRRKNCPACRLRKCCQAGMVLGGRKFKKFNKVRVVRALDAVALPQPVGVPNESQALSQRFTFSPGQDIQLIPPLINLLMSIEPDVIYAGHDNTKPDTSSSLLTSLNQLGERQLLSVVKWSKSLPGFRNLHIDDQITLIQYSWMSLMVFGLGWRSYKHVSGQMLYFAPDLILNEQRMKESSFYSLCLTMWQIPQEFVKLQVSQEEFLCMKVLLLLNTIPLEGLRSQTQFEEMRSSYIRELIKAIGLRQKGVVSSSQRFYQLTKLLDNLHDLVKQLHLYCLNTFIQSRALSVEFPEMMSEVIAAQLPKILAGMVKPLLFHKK
Regarding `CCOP(=S)(OCC)SCSc1ccc(Cl)cc1`, the Potency is 4.86 µM (active).

Turning to `CCOC(=O)N(C)C(=O)CSP(=S)(OCC)OCC`, the Potency entry was “inactive”.

Take `CCOP(=S)(Oc1cnc(C(C)(C)C)nc1)OC(C)C` (stereo unspecified): the Potency result was “inactive”.

In the case of `CCCCN(CCCCO)N=O`, the Potency entry was “inactive”.

Consider `NC1=NC(=O)C(c2ccccc2)O1` (stereo unspecified), for which the Potency result is “inactive”.

Take `CCC(Cl)[N+](=O)[O-]` (stereo unspecified): the Potency result is “inactive”.

In the case of `CCCSC(=O)Cl`, the Potency result is “inactive”.

In the case of `CCN(CC)C(C)C(=O)c1ccccc1` (stereo unspecified), the Potency result was “inactive”.

In the case of `C[N+](=O)[O-]`, the Potency result was “inactive”.

`ClCC(Cl)Cl`: the Potency entry is “inactive”.

In the case of `CC(=O)C(Cl)Cl`, the Potency result is “inactive”.

Regarding `CC1=C(C(=O)O)N2C(=O)[C@@H](N)[C@H]2SC1`, the activity change, negative = inhibition is 1.39% [at 18.9 µM].

For the molecule `CCOc1nc(C(Cl)(Cl)Cl)ns1`, the Potency result was “inactive”.

`CNC(=O)Oc1cccc(C(C)C)c1`: the Potency entry was “inactive”.

On to `ClC(Cl)C(Cl)Cl`, for which the Potency entry was “inactive”.

Take `CN1C[C@@H](NS(=O)(=O)N(C)C)C[C@@H]2c3cccc4c3c(cn4C)C[C@H]21`: the Potency entry is “inactive”.

Turning to `CC(C=O)Cc1ccc2c(c1)OCO2` (stereo unspecified), the Potency result is “inactive”.

For the molecule `CCCCOP(=O)(O)OCCCC`, the Potency result was “inactive”.

As for `Cc1cccc(C#N)c1`, the Potency entry is “inactive”.

As to `O=[N+]([O-])c1cc(Cl)c(Cl)c(Cl)c1`, the Potency entry was “inactive”.

For `Nc1ccccc1Cl`, the Potency result was “inactive”.

Take `O=C1c2ccccc2C(=O)c2ccccc21`: the activity change, negative = inhibition was 12.9% [at 18.9 µM].

Turning to `CNC(=O)Oc1c(C(C)(C)C)cc(C)cc1C(C)(C)C`, the Potency entry is “inactive”.

Regarding `N#CCBr`, the Potency result was “inactive”.

Consider `CCSC(=O)N(CC)C1CCCCC1`, for which the Potency result is “inactive”.

For `CNC(=O)Oc1ccc(N(C)C)c(C)c1`, the Potency result is “inactive”.

Regarding `c1cc2c(c(N3CCNCC3)c1)OCCO2`, the Potency entry is “inactive”.

In the case of `OC(Cn1cncn1)(c1ccc(F)cc1)c1ccccc1F` (stereo unspecified), the Potency entry is “inactive”.

Regarding `CC1=NNC(=O)N(/N=C/c2cccnc2)C1`, the Potency entry was “inactive”.

On to `OCCSCSCCO`, for which the Potency entry is “inactive”.

Consider `O=NN1CCN(N=O)CC1`, for which the Potency entry was “inactive”.

`CNC(=O)O/N=C(\C)SC`: the Potency entry is “inactive”.

Consider `O=C(O)c1ccc2[nH]cc(CCCCN3CC=C(c4ccccc4)CC3)c2c1`, for which the Potency result was “inactive”.

Turning to `CCC1(c2ccccc2)C(=O)NC(=O)NC1=O`, the Potency entry is “inactive”.

As to `N#CCNCC#N`, the Potency entry is “inactive”.

Turning to `ClCCOCOCCCl`, the Potency result was “inactive”.

Take `CN(C)CCc1ccc(O)cc1`: the Potency result is “inactive”.

Tested on in the next assay: not listed separately
Nature of the assay: qHTS assay to identify small molecule antagonists of the progesterone receptor (PR) signaling pathway - cell viability counter screen (AID 1346798). Also: nearly all actives have a fitted effect of over 50% in size. Conditions: PR-UAS-bla HEK293T viability, CellTiter-Glo luminescence, 16 h; series mostly up to 92.4 µM. In short, it runs like this:
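PR-UAS-bla HEK293T cells in medium with 2% charcoal-stripped FBS were treated with compounds plus R5020 for 16 hr at 37C. Cell viability was then read by CellTiter-Glo luminescence after 30 min at room temperature in the same wells.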
(In general: In qHTS, concentration-response curves come from the screen itself.)
As for `CCOP(=S)(OCC)SCSc1ccc(Cl)cc1`, the Potency result was “inactive”.

On to `CCOC(=O)N(C)C(=O)CSP(=S)(OCC)OCC`, for which the Potency result is “inactive”.

On to `CCOP(=S)(Oc1cnc(C(C)(C)C)nc1)OC(C)C` (stereo unspecified), for which the Potency result was “inactive”.

Turning to `CCCCN(CCCCO)N=O`, the Potency entry was “inactive”.

Regarding `NC1=NC(=O)C(c2ccccc2)O1` (stereo unspecified), the Potency result was “inactive”.

In the case of `CCC(Cl)[N+](=O)[O-]` (stereo unspecified), the Potency entry is “inactive”.

With `CCCSC(=O)Cl`, the Potency entry is “inactive”.

With `CCN(CC)C(C)C(=O)c1ccccc1` (stereo unspecified), the Potency entry is “inactive”.

For the molecule `C[N+](=O)[O-]`, the Potency entry is “inactive”.

With `ClCC(Cl)Cl`, the Potency result was “inactive”.

For the molecule `CC(=O)C(Cl)Cl`, the Potency entry is “inactive”.

Take `CC1=C(C(=O)O)N2C(=O)[C@@H](N)[C@H]2SC1`: the activity change, negative = cytotoxicity is 11.2% [at 18.9 µM].

Take `CCOc1nc(C(Cl)(Cl)Cl)ns1`: the Potency result was “inactive”.

For `CNC(=O)Oc1cccc(C(C)C)c1`, the Potency result was “inactive”.

Turning to `ClC(Cl)C(Cl)Cl`, the Potency entry is “inactive”.

For `CN1C[C@@H](NS(=O)(=O)N(C)C)C[C@@H]2c3cccc4c3c(cn4C)C[C@H]21`, the Potency result was “inactive”.

In the case of `CC(C=O)Cc1ccc2c(c1)OCO2` (stereo unspecified), the Potency entry is “inactive”.

On to `CCCCOP(=O)(O)OCCCC`, for which the Potency entry is “inactive”.

`Cc1cccc(C#N)c1`: the Potency entry was “inactive”.

Regarding `O=[N+]([O-])c1cc(Cl)c(Cl)c(Cl)c1`, the Potency result was “inactive”.

For `Nc1ccccc1Cl`, the Potency entry is “inactive”.

With `O=C1c2ccccc2C(=O)c2ccccc21`, the activity change, negative = cytotoxicity was 9.36% [at 18.9 µM].

For `CNC(=O)Oc1c(C(C)(C)C)cc(C)cc1C(C)(C)C`, the Potency entry was “inactive”.

With `N#CCBr`, the Potency result is “inactive”.

Regarding `CCSC(=O)N(CC)C1CCCCC1`, the Potency entry is “inactive”.

Consider `CNC(=O)Oc1ccc(N(C)C)c(C)c1`, for which the Potency entry was “inactive”.

Consider `c1cc2c(c(N3CCNCC3)c1)OCCO2`, for which the Potency entry is “inactive”.

Turning to `OC(Cn1cncn1)(c1ccc(F)cc1)c1ccccc1F` (stereo unspecified), the Potency entry was “inactive”.

Turning to `CC1=NNC(=O)N(/N=C/c2cccnc2)C1`, the Potency result was “inactive”.

For `OCCSCSCCO`, the Potency entry is “inactive”.

For the molecule `O=NN1CCN(N=O)CC1`, the Potency result is “inactive”.

With `CNC(=O)O/N=C(\C)SC`, the Potency entry was “inactive”.

On to `O=C(O)c1ccc2[nH]cc(CCCCN3CC=C(c4ccccc4)CC3)c2c1`, for which the Potency result was “inactive”.

`CCC1(c2ccccc2)C(=O)NC(=O)NC1=O`: the Potency result is “inactive”.

For the molecule `N#CCNCC#N`, the Potency result is “inactive”.

`ClCCOCOCCCl`: the Potency result is “inactive”.

Turning to `CN(C)CCc1ccc(O)cc1`, the Potency entry is “inactive”.

Tested on in the next assay: not listed separately
Briefly: qHTS assay to identify small molecule agonists of the progesterone receptor (PR) signaling pathway - cell viability counter screen (AID 1346799; calls by dose curve; also: nearly all actives have a fitted effect of over 45% in size). Conditions: PR-UAS-bla HEK293T viability, CellTiter-Glo luminescence, 16 h; series mostly up to 92.4 µM. In short, it runs like this: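 PR-UAS-bla HEK293T cells, 3,000 per well in medium with 2% charcoal-stripped FBS, were preincubated 6 hr at 37C, then exposed to compounds for 16 hr; viability was read as CellTiter-Glo luminescence after 30 min at room temperature.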
In the case of `CCOP(=S)(OCC)SCSc1ccc(Cl)cc1`, the Potency entry was “inactive”.

As for `CCOC(=O)N(C)C(=O)CSP(=S)(OCC)OCC`, the Potency result is “inactive”.

`CCOP(=S)(Oc1cnc(C(C)(C)C)nc1)OC(C)C` (stereo unspecified): the Potency entry was “inactive”.

As to `CCCCN(CCCCO)N=O`, the Potency entry is “inactive”.

For `NC1=NC(=O)C(c2ccccc2)O1` (stereo unspecified), the Potency entry is “inactive”.

As to `CCC(Cl)[N+](=O)[O-]` (stereo unspecified), the Potency result was “inactive”.

Consider `CCCSC(=O)Cl`, for which the Potency result is “inactive”.

Regarding `CCN(CC)C(C)C(=O)c1ccccc1` (stereo unspecified), the Potency result was “inactive”.

As to `C[N+](=O)[O-]`, the Potency result was “inactive”.

With `ClCC(Cl)Cl`, the Potency entry is “inactive”.

In the case of `CC(=O)C(Cl)Cl`, the Potency result was “inactive”.

For the molecule `CC1=C(C(=O)O)N2C(=O)[C@@H](N)[C@H]2SC1`, the activity change, negative = cytotoxicity is 0.398% [at 19 µM].

For `CCOc1nc(C(Cl)(Cl)Cl)ns1`, the Potency entry was “inactive”.

Turning to `CNC(=O)Oc1cccc(C(C)C)c1`, the Potency result was “inactive”.

As for `ClC(Cl)C(Cl)Cl`, the Potency result was “inactive”.

As to `CN1C[C@@H](NS(=O)(=O)N(C)C)C[C@@H]2c3cccc4c3c(cn4C)C[C@H]21`, the Potency result was “inactive”.

In the case of `CC(C=O)Cc1ccc2c(c1)OCO2` (stereo unspecified), the Potency entry was “inactive”.

Turning to `CCCCOP(=O)(O)OCCCC`, the Potency result was “inactive”.

`Cc1cccc(C#N)c1`: the Potency result is “inactive”.

As to `O=[N+]([O-])c1cc(Cl)c(Cl)c(Cl)c1`, the Potency entry was “inactive”.

As to `Nc1ccccc1Cl`, the Potency result was “inactive”.

For the molecule `O=C1c2ccccc2C(=O)c2ccccc21`, the activity change, negative = cytotoxicity is 2.43% [at 19 µM].

Take `CNC(=O)Oc1c(C(C)(C)C)cc(C)cc1C(C)(C)C`: the Potency result was “inactive”.

In the case of `N#CCBr`, the Potency entry was “inactive”.

For the molecule `CCSC(=O)N(CC)C1CCCCC1`, the Potency result is “inactive”.

As for `CNC(=O)Oc1ccc(N(C)C)c(C)c1`, the Potency entry was “inactive”.

As for `c1cc2c(c(N3CCNCC3)c1)OCCO2`, the Potency entry is “inactive”.

Take `OC(Cn1cncn1)(c1ccc(F)cc1)c1ccccc1F` (stereo unspecified): the Potency entry was “inactive”.

`CC1=NNC(=O)N(/N=C/c2cccnc2)C1`: the Potency entry was “inactive”.

For `OCCSCSCCO`, the Potency result was “inactive”.

For `O=NN1CCN(N=O)CC1`, the Potency result was “inactive”.

For the molecule `CNC(=O)O/N=C(\C)SC`, the Potency entry was “inactive”.

As for `O=C(O)c1ccc2[nH]cc(CCCCN3CC=C(c4ccccc4)CC3)c2c1`, the Potency entry was “inactive”.

`CCC1(c2ccccc2)C(=O)NC(=O)NC1=O`: the Potency result is “inactive”.

As for `N#CCNCC#N`, the Potency entry is “inactive”.

`ClCCOCOCCCl`: the Potency result is “inactive”.

Regarding `CN(C)CCc1ccc(O)cc1`, the Potency result is “inactive”.
